An excerpt weighted towards active compounds, which were near 3.6% of everything screened.
Mdm2 MdmX PPI: human Mdm2/MdmX binding inhibition; AID 485346; actives 3% (n = 330,000); inhibition, % at 8 µM; SaOS-2 split-luciferase Mdm2/MdmX complementation, luminescence;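 active = inhibition of at least 50% at 8 µM in the primary screen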
HSP90 refold inh: blocks HSP90-mediated luciferase refolding in reticulocyte lysate | Rabbit reticulocyte lysate, luciferase refolding luminescence, 3 h | inhibition, % at 5.6 µM | actives 0.91% (n = 290,000) | AID 1789;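 active = inhibition above the screen-wide mean plus 3 SD, computed separately per campaign, cut at about 16% in these data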;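 also: 0% = DMSO wells and 100% = 60 µM geldanamycin wells; inhibitors lower the luminescence because luciferase stays unfolded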
LGR2 inh: Drosophila LGR2 receptor signaling inhibition. HEK293 LGR2, CRE-luciferase, bursicon-stimulated, 4 h. inhibition, % at 9.99 µM. actives 0.35% (n = 380,000);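 active = drop in luminescence signal, shown as inhibition above about 50% in the replicate tests, limit read from the data, passing the limit was not always enough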;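 also: agonist challenge used bursicon conditioned medium at about half maximal strength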
Peg3 prom inh: Peg3 promoter activity inhibition. HeLa PEG-Prom luciferase reporter, luminescence, overnight. inhibition, % at 20 µM. actives 1.7% (n = 360,000);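 active = inhibition of at least 50% at 20 µM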
CF NFkB block: blocks PAF-induced NF-kB reporter in cystic fibrosis cells. KKLEB NF-kB-GFP reporter, GFP fluorescence overnight. inhibition, % at 5 µM. actives 0.86% (n = 360,000). AID 588850;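 active = at least 50% inhibition at 5 µM, scaled per plate between neutral and stimulator controls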;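 also: PAF is a Pseudomonas aeruginosa culture filtrate used as stimulus; plate controls were PAF-stimulated DMSO wells for no effect and unstimulated DMSO wells for full effect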
KKLEB cytotox: CF airway cell cytotoxicity counter-screen; KKLEB CF airway cells viability, ATPlite luminescence, overnight; hits give low values; cells stimulated with P. aeruginosa culture filtrate; activity change (cytotoxicity), % at 5 µM; actives 0.36% (n = 360,000); AID 602141;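 active = corrected activity change at or below -50% at 5 µM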
Mdm2 MdmX conf: human Mdm2/MdmX binding inhibition, confirmed | shares compounds with Mdm2 MdmX PPI | luminescent assay | inhibition, % at 8 µM | actives 55% (n = 10,000); in the data active = inhibition above about 40%
Full FLuc ctr: inhibits full-length luciferase, flagging false Mdm2/MdmX hits. shares compounds with Mdm2 MdmX PPI. SaOS-2 full-length luciferase counterscreen, luminescence. inhibition, % at 8 µM. actives 77% (n = 6,200);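 active = mean inhibition at 8 µM reaching about 37%, which flags the compound as non-specific, limit read from the data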;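 also: p53-null SaOS-2 cells with luciferase driven by a doxycycline-inducible promoter; compound on cells about two nights before reading with doxycycline added after day one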
An asterisk follows results filed as active; x = no result shown.

SMILES	Mdm2 MdmX PPI	HSP90 refold inh	LGR2 inh	Peg3 prom inh	CF NFkB block	KKLEB cytotox	Mdm2 MdmX conf	Full FLuc ctr
Cc1ccc(S(=O)(=O)Nc2ccc3c(c2)C(=O)N([C@H](C)CO)C[C@@H](C)[C@H](CN(C)S(=O)(=O)c2ccc(C)cc2)O3)cc1	x	x	7.7	x	x	x	x	x
O=C(CCc1nc2ccccc2c(=O)[nH]1)Nc1nnc(SCc2ccc(Cl)cc2)s1	32.7	x	4.1	5.1	-7.6	-10.5	x	x
CCOc1ccc(-n2nnc3c(=O)n(CC(=O)Nc4cc(C)on4)cnc32)cc1	55.7*	4.8	1.7	10.6	0.4	-7.3	2.2	x
CC(C)C1Cc2c(sc3[nH]c(=S)n(Cc4ccccc4)c(=O)c23)CO1 (stereo unspecified)	52.8*	0.2	x	32.0	9.9	4.1	-5.0	x
CCCN1C(=O)/C(=C/c2c(N3CCNC(=O)C3CC(=O)OCC)nc3c(C)cccn3c2=O)SC1=S (stereo unspecified)	73.5*	-1.1	x	46.6	-8.4	-8.0	67.5*	74.3*
Cc1noc(C)c1S(=O)(=O)Nc1ccc2c(c1)C(=O)N([C@@H](C)CO)C[C@H](C)[C@@H](CN(C)S(=O)(=O)c1ccc(Cl)cc1)OCCCC[C@@H](C)O2	x	x	10.4	x	x	x	x	x
OCCSc1ncnc2c1oc1ccccc12	-3.2	1.2	x	-72.7	0.5	-3.7	x	x
Cc1noc(C)c1S(=O)(=O)Nc1ccc2c(c1)CC(=O)N([C@H](C)CO)C[C@@H](C)[C@@H](CN(C)Cc1ccc3c(c1)OCO3)O2	x	x	-11.9	x	x	x	x	x
O=C(Nc1ccc(F)cc1)c1nc[nH]c1C(=O)Nc1ccc([N+](=O)[O-])cc1	92.4*	-1.2	17.1	3.7	22.2	-29.1	26.4	x
O=C1NC(=O)/C(=C/c2cccc([N+](=O)[O-])c2)N1	7.3	0.8	-4.5	22.9	-16.4	5.4	x	x
COc1ccccc1NS(=O)(=O)c1cccc(N=C2N=C(N)c3ccccc32)c1	51.1*	0.8	24.9	21.9	26.6	-2.7	23.8	x
O=C(Cc1ccc([N+](=O)[O-])cc1)NC1CCCCCC1	0.0	-3.9	x	6.7	1.0	3.4	x	x
Cc1ccc(N(CC(=O)NCCc2ccc(F)cc2)S(=O)(=O)c2ccc(Cl)c([N+](=O)[O-])c2)c(C)c1	100.4*	5.5	18.4	104.0*	-0.8	-2.3	7.3	x
CCOC(=O)Nc1ccc([N+](=O)[O-])cc1OC	-14.1	15.9	x	-32.3	-17.2	7.0	x	x
CC(C)OCc1c(C(=O)OC/C(O)=C(\C#N)c2nc3ccccc3[nH]2)oc2ccccc12	56.7*	1.1	x	11.4	2.6	-5.0	-5.0	x
C/C(=N\NC(=O)c1cc(-c2cccnc2)nc2ccccc12)c1ccc(O)cc1O	65.8*	-4.6	26.4	42.1	11.5	-29.6	79.5*	22.7
C[C@]12c3[nH]c4ccc(Cl)cc4c3CCN1C(=O)[C@@H](CC(=O)NCC13CC4CC(CC(C4)C1)C3)C[C@@H]2C(=O)N1CCCCC1	73.7*	x	7.1	56.4*	36.8	-24.2	38.6	x
CC(C)Cn1c(=O)c(C(=O)Nc2ccccc2S(N)(=O)=O)c(O)c2ccccc21	63.5*	3.9	8.6	-2.5	-5.9	-5.9	60.3*	26.4
CCCCNC(=O)c1c(O)c2cccc3c2n(c1=O)CCC3	8.0	-0.7	x	5.3	-3.0	-10.1	x	x
C[C@@H]1CCCCO[C@H](CN(C)C(=O)CCCN(C)C)[C@H](C)CN([C@@H](C)CO)C(=O)c2cc(NC(=O)c3ccncc3)ccc2O1	x	x	-17.4	x	x	x	x	x
O=C(NNC1=C(C(=O)C(F)(F)F)CCC1)c1ccc(Cl)cc1	51.9*	3.6	x	-88.7	2.6	-16.0	55.0*	75.5*
Cc1n[nH]c(C)c1N=Nc1cc(Cl)ccc1Cl	52.1*	1.4	x	-5.0	34.1	3.0	39.6	38.6*
O=C(NNC(=S)NCc1ccco1)c1ccccc1Br	17.5	3.4	4.2	11.6	-4.7	-5.2	x	x
COc1cc(C)c(C(=O)CC(=O)c2c(C)cc(OC)cc2C)c(C)c1	50.7*	x	0.1	50.3*	9.3	-5.8	16.5	x
O=C(Nc1ccc(O)cc1)c1cc2ccccc2c(=O)s1	16.2	-3.6	-65.3	-350.2	40.7	9.4	x	x
SMILES	Mdm2 MdmX PPI	HSP90 refold inh	LGR2 inh	Peg3 prom inh	CF NFkB block	KKLEB cytotox	Mdm2 MdmX conf	Full FLuc ctr
C[C@@H]1CN([C@@H](C)CO)C(=O)c2cc(C3=CCCC3)cnc2O[C@H]1CN(C)S(C)(=O)=O	x	x	10.9	x	x	x	x	x
Cc1ccc(OCC(O)Cn2c3ccccc3c3ccccc32)cc1 (stereo unspecified)	42.4	-0.7	5.7	47.3	5.0	-9.0	x	x
CC(C)(C)c1ccc(Oc2ccc(NC(=O)c3ccco3)cn2)cc1	56.1*	-0.7	13.3	6.5	1.1	-11.5	39.2	69.2*
C=CCn1cc(CN2CCC(C(=O)Nc3cccc(-c4cccc(F)c4)c3)CC2)c(C)n1	50.8*	-1.5	7.2	15.9	27.1	-17.4	30.6	x
O=C(O)c1cc(N/N=C/c2c(O)ccc3ccccc23)ccc1Cl	-71.0	-3.9	-131.7	-282.6	-4.9	-1.8	x	x
COc1ccc(-c2nn(-c3ccccc3)cc2/C=N/NC(=O)c2ccc3c(c2)OCO3)cc1	19.8	-1.6	x	x	x	x	x	x
Cc1nn(C(C)C)c(C)c1CN1CCC(C(=O)Nc2cccc(-c3cccc(F)c3)c2)CC1	78.5*	-5.2	5.9	88.6*	30.6	-4.8	51.5*	62.1*
C[C@H](CO)N1C[C@H](C)[C@@H](CN(C)C(=O)Nc2ccc(F)cc2)Oc2ccc(NC(=O)Cc3ccccc3)cc2C1=O	x	x	14.1	x	x	x	x	x
CCCNC(=O)Nc1ccc2c(c1)C(=O)N(C)C[C@@H](OC)[C@@H](C)CN(CCC(F)(F)F)[C@H](C)CO2	x	x	5.7	x	x	x	x	x
CO[C@@H]1CN(C)C(=O)c2cc(NC(=O)c3cccc(F)c3)ccc2OC[C@H](C)NC[C@@H]1C	x	x	-1.2	x	x	x	x	x
COCc1cn(CC[C@H]2CC[C@H](NC(=O)Nc3ccc(C(F)(F)F)cc3)[C@H](CO)O2)nn1	x	x	-0.2	x	x	x	x	x
COc1ccc(-c2nn(-c3ccccc3)cc2C(=O)NC(=S)Nc2cc(Cl)ccc2Cl)cc1	73.7*	-0.9	4.4	17.4	40.7	-29.8	43.5*	51.0*
CC(=O)/C(C#N)=C1\NC(=O)C(Cc2ccc(C)c(C)c2)S1 (stereo unspecified)	83.7*	-1.5	x	-0.3	-5.8	3.1	90.7*	32.1
C[C@@H]1CN([C@@H](C)CO)S(=O)(=O)c2ccc(-c3ccc(C(=O)N(C)C)cc3)cc2O[C@@H]1CN(C)C(=O)Nc1ccccc1F	x	x	-10.8	x	x	x	x	x
CCC(=O)Nc1ccc2c(c1)C(=O)N(C)C[C@@H](OC)[C@H](C)CN(CCc1ccccc1)[C@@H](C)CO2	x	x	2.1	x	x	x	x	x
Cc1ccc2nc3c(c(Nc4cccc(O)c4)c2c1)CCC3	60.2*	2.0	15.4	17.1	-4.0	-6.7	33.8	x
CCOC(=O)c1c(NC(=O)CSc2nc3ccc(C)cc3[nH]2)sc2c1CC(C)(C)NC2(C)C	75.5*	x	9.1	30.6	6.2	-23.2	47.5*	68.7*

Screening data as filed in PubChem BioAssay.
